According to PubChem BioAssay AID916 (National Center for Advancing Translational Sciences (NCATS), 2007):
Results filed as inconclusive are left out. The source made the active and inactive calls. Calls follow the shape of the dose curve; as a rule, active = well fitted activation curve with a large enough effect in the signal ratio, with a control signal flat (not every such curve was filed as active); inconclusive = small, poorly fitted or top-dose-only effect, or a change in a side signal; inactive = flat fitted curve, though single readings scatter; the % refers to the signal ratio.

Assay: Confirmation Concentration-Response Assay for Cell signaling CRE-BLA (Fsk stim)
Details: CHO CRE-bla reporter (cAMP response element driving beta-lactamase), NKH477 EC10 stim, FRET ratio; series mostly up to 38.3 µM
Description: NIH Molecular Libraries Screening Centers Network [MLSCN] NIH Chemical Genomics Center [NCGC] MLSCN Grant: 1X01MH079867-01 Assay Provider: Marshall W. Nirenberg, U.S. National Heart, Lung and Blood Institute CRE beta-lactamase Assay Overview Memories persist for different lengths of time, from seconds or minutes to a lifetime. There are two kinds of memory: short-term memory (STM) and long-term memory (LTM). STM lasts for minutes to hours, which maybe mediated by modifications of molecules involved in synaptic functions. LTM lasts for days or longer, and may be due to the formation of new synapses or restructuring of existing synapses. LTM, but not STM, requires gene transcription and synthesis of proteins. CREB (cyclic-AMP Responsive Element Binding Protein) is one of the candidates plays an important role for enhancement of some types of LTM. CREB, a family of transcription factors, regulates the transcription of genes containing cAMP Responsive Elements (CRE). CRE is a nucleotide sequence often found in the promoter regions of genes that are binding sites for CREB. Using a beta-lactamase reporter-gene under control of cAMP responsive element, a cell-based assay [CellSensor(TM) CRE-bla CHO developed by Invitrogen Corp.] was used to measure forskolin-induced signaling. The selected compounds were measured for their ability to modulate positively the action of EC10 NKH 477, a water soluble forskolin, on reporter gene activity. Compounds were screened in a titration series in 1536-well format. Positive modulators were identified based on the AC50 values derived from the screening data.
NCGC Assay Protocol Summary 2000 cells/5uL in Opti-MEM medium containing 0.5% dialyzed FBS, 0.1 mM NEAA, 1 mM sodium pyruvate and 10 mM HEPES was dispensed into 1536-well plates and cells were cultured at 37 degrees Celsius overnight. Next day 23 nL of compounds or DMSO were delivered to each well using a pin tool, and 1uL of EC10 level of NKH 477, or EC100 level of IBMX, a PDE inhibitor, in the present of NKH 477, or assay medium was added. And then the plates were incubated at 37 degrees Celsius for 3 hours. 1 uL of CCF4-dye mixture was added to each well. After incubated at room temperature for 2 hours the plates were measured on an EnVision plate reader at Excitation 405nm, Emission1=460nm and Emission 2=530nm. The %Activity was determined from the ratio of 460nm/530nm. Keywords: NIH Roadmap, MLSCN, MLSMR, qHTS, NCGC, CRE, beta-lactamase reporter-gene assay.

Structure (SMILES) | Potency
COC(=O)c1ccc(CSc2nc3c(cnn3-c3ccc(F)cc3)c(=O)[nH]2)o1 | 15.8 µM (active)
CN(C)c1nc(N(C)C)nc(N(C)C)n1 | inactive
Cc1cc(C)n(-c2nc(Nc3ccccc3)nc(-n3nc(C)cc3C)n2)n1 | inactive
CSc1nc2ccc(Nc3nc(N4CCOCC4)nc(N4CCOCC4)n3)cc2s1 | 12.6 µM (active)
CCN(C(=O)c1cn(C)c(=O)c2cc(OC)c(OC)cc12)c1cc(OC)ccc1OC | inactive
CCc1nc(SCC(=O)N2CCc3ccccc32)c2oc3ccccc3c2n1 | 10 µM (active)
O=C(c1cc(S(=O)(=O)N2CCOCC2)ccc1F)N1CCCc2ccccc21 | inactive
Fc1ccc(C2=Nn3c(Cc4ccccc4)nnc3SC2)cc1 | inactive
Cc1cc(Nc2ccc3ccccc3c2)n2ncnc2n1 | inactive
CCOC(=O)c1ccccc1NC(=O)c1cc(S(=O)(=O)N2CCOCC2)ccc1F | 12.6 µM (active)
CCOc1ccc(C2c3c(oc4ccccc4c3=O)C(=O)N2c2ccc(C)cn2)cc1OC (stereo not given) | 15.8 µM (active)
CC1CCc2c(sc3nc(C4CC4)nc(SCC(=O)NCc4ccco4)c23)C1 (stereo not given) | inactive
CCc1nc2nc(C)cc(Nc3cccc(C(F)(F)F)c3)n2n1 | 7.94 µM (active)
COC(=O)c1ccc(CSc2ccc3nnc(-c4cccc(F)c4)n3n2)o1 | 15.8 µM (active)
Cc1cc(C)nc(N2CCN(c3nc(C)nc4c3oc3ccccc34)CC2)n1 | inactive
Cc1nn(-c2ccccc2)c2sc(C(=O)N(CC(=O)NC(C)(C)C)Cc3ccco3)cc12 | 7.94 µM (active)
CN1C(=O)NC(c2ccccc2)C2=C1CN(Cc1ccccc1)C2=O (stereo not given) | inactive
Nc1nc(CSCc2ccccc2)nc(N2CCOCC2)n1 | inactive
Cc1ccc(Nc2c3c(nc4ncnn24)CCC3)cc1 | inactive
CCCN(C#N)c1nc(NCC)nc(NC(C)C)n1 | 12.6 µM (active)

Structure (SMILES) | Potency
Cc1cc(-c2nnc3n2N=C(c2ccc(-c4ccccc4)cc2)CS3)n[nH]1 | 12.6 µM (active)
Cn1c(/C(C#N)=C/C2CC=CCC2)nc2ccccc21 (stereo not given) | inactive
CC[C@]1(O)C[C@@H]2CN(CCc3c([nH]c4ccccc34)[C@](C(=O)OC)(c3cc4c(cc3OC)N(C)[C@H]3[C@](O)(C(=O)OC)[C@@H](C(=O)OC)[C@@]5(CC)C=CCN6CC[C@@]43[C@@H]65)C2)C1 | 0.0631 µM (active)
Cc1sc2nc(SCc3nc4ccccc4[nH]3)n(Cc3ccco3)c(=O)c2c1C | 1.26 µM (active)
CCOC(=O)C1=C(CN2CCC(C)CC2)NC(=O)NC1c1ccc(Cl)cc1 (stereo not given) | 12.6 µM (active)
COc1cc(C2NC(=O)NC(C)=C2C(=O)OC(C)(C)C)ccc1OCC(N)=O (stereo not given) | inactive
O=C(Nc1ccccc1O)c1cc(S(=O)(=O)N2CCOCC2)ccc1Cl | inactive
Cn1c(C(=O)NCCCN2CCCC2=O)cc2c(=O)n(C)c3ccccc3c21 | 25.1 µM (active)
COC(=O)Nc1nc2ccc(C(=O)c3cccs3)cc2[nH]1 | 0.794 µM (active)
CCCCCOC(=O)c1[nH]c2c(c1C)C(=O)CC(c1ccco1)C2 (stereo not given) | 0.251 µM (active)
COc1ccc(/C(O)=C(\C#N)c2nc3ccccc3n2C)cc1OC | 15.8 µM (active)
Fc1ccc(CSc2ncnc3c2oc2ccccc23)cc1 | 10 µM (active)
O=S(=O)(Nc1cccc(-c2nc3cccnc3s2)c1)c1ccc2c(c1)OCCO2 | 10 µM (active)
Cc1cc(N2CCN(S(=O)(=O)c3ccc4c(c3)OCCO4)CC2)n2ncnc2n1 | 3.16 µM (active)
CCCN(CCC)CCNC(=O)c1cc2c(=O)n(C)c3ccccc3c2n1C | inactive
Cc1ccc(-n2ncc3c(=O)[nH]c(SCC(=O)N4CCOCC4)nc32)cc1 | inactive
O=c1[nH]c(SCc2ccccc2Cl)nc2c1cnn2-c1ccccc1 | 3.98 µM (active)
CCN(CC)c1nc2ccccc2n2cnnc12 | 15.8 µM (active)
Cn1c(/C(C#N)=C/Nc2ccccn2)nc2ccccc21 | inactive
CCc1nc(Nc2ccc3nccnc3c2)c2oc3ccccc3c2n1 | 1.58 µM (active)
